Assay outcomes from PubChem BioAssay.
Giardia FBPA inh: Giardia lamblia aldolase inhibition; A8B2U2; AID 2451; Potency, µM (top dose mostly 59.6 µM), inactives show at the highest dose activity, negative = inhibition, most hits filed as inhibitors; actives 0.71% (n = 290,000); purified Giardia FBPA; further: nearly all actives have a fitted effect of over 55% in size
Target sequence (A8B2U2 whole entry, looked up): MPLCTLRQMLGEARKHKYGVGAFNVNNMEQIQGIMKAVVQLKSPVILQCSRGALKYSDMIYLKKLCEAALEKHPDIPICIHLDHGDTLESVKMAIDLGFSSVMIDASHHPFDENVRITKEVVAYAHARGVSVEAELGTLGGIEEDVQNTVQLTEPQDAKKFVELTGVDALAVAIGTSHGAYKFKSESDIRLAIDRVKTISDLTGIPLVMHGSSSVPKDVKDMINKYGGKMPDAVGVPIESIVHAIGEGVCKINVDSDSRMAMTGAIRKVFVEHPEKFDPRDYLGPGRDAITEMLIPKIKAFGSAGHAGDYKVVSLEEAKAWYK
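40 nM FBPA preincubated 10 min at RT with compound (up to 57.5 uM final), then substrate plus GAPDH/TPI/NAD/arsenate coupling and diaphorase/resazurin added. Fluorescence read after 20 min at RT, 525/598 nm.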
AmpC inh detg: AmpC beta-lactamase inhibition with detergent present; P00811; AmpC hydrolysis of nitrocefin, absorbance 480 nm, 0.01% Triton; Potency, µM (doses to about 114 µM), for inactives: at the highest dose activity change, negative = inhibition, hits mostly inhibitors; actives 0.041% (n = 370,000); AID 485294;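 further: 0% = no-compound wells and -100% = no-enzyme wells; nearly all actives have a fitted effect of over 25% in size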
Target sequence (P00811 whole entry, looked up): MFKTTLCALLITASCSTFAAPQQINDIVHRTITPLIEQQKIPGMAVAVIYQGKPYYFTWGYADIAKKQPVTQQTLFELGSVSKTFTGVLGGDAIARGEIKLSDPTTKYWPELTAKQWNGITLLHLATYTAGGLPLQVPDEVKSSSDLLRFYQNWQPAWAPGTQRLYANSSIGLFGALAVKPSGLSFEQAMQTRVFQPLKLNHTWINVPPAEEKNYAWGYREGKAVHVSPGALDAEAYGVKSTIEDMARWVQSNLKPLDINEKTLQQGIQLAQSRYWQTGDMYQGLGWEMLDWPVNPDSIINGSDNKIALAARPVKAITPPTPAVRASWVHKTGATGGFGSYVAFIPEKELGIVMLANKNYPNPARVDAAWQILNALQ
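20 mM phosphate pH 7.0 + 0.01% (detergent screen) or 0.0001% Triton X-100; 5.3 nM AmpC reagent; cpd preinc 15 min RT; nitrocefin (800 uM stock) to start; A480 q20 s × 4 min; Activity was normalised to no-enzyme and no-compound control wells.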
AmpC inh no detg: blocks E. coli AmpC beta-lactamase in detergent-free assay. P00811. AmpC nitrocefin hydrolysis, absorbance 480 nm, 0.0001% Triton. Potency, µM (top dose mostly 57.1 µM), without a hit: top-dose activity change, negative = inhibition, usual class: inhibitors. actives 0.52% (n = 330,000). AID 485341;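 further: plate controls were no compound for no effect and no enzyme for full effect; nearly all actives have a fitted effect of over 20% in size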
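20 mM phosphate pH 7.0 + 0.01% (detergent screen) or 0.0001% Triton X-100; 5.3 nM AmpC reagent; cpd preinc 15 min RT; nitrocefin (800 uM stock) to start; A480 q20 s × 4 min; Activity was normalised to no-enzyme and no-compound control wells.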
AMA1-RON2 inh: disrupts binding of P. falciparum AMA1 to RON2; AlphaScreen AMA1-biotinylated RON2 peptide binding; Potency, µM (titrated, usually from 58.2 µM), for the others: top-dose activity change, negative = inhibition, most hits filed as inhibitors; actives 0.2% (n = 360,000); AID 720542;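 further: 0% = vehicle wells and -100% = peptide control; nearly all actives have a fitted effect of over 45% in size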
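AMA1 (3D7) with his tag at 25 nM final met compounds first, then biotinylated RON2 peptide at 25 nM; detection used donor plus acceptor beads, 10 µg/mL apiece, read by AlphaScreen after 30 min at room temperature.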
* = called active by the depositor; ! = repeats disagree; [ ] = another dose, or the depositor's remark. Shown are actives, neighbours in structure and some others; about 1.1% of the full set was active somewhere. The call rests on the fitted dose curve; in most records, active means well fitted curve in the direction sought with a large enough effect; inconclusive means small, poorly fitted or top-dose-only effect, or another doubt; inactive means no such curve, though single readings can be large; an effect the other way counts as inactive or inconclusive. Unless noted, on the % scale 0 is the no-effect control and ±100 the full control effect; potency means the concentration at half of the fitted maximal effect.

CC(S(=O)(=O)c1ccccc1)S(=O)(=O)c1ccccc1 was read as AMA1-RON2 inh -14%.
Screening CN(C)S(=O)(=O)c1cccc(NC(=O)c2cc(-c3cccs3)nc3ccccc23)c1 returned Giardia FBPA inh -5%, AmpC inh detg inconclusive, AmpC inh no detg -28% and AMA1-RON2 inh 4%.
CCc1nc2c(OCc3c(C)noc3C)cccn2c1N(C=O)Cc1ccc(OC)cc1 was read as AMA1-RON2 inh 5%.
CCOC(=O)[C@]12CCCC=C1N(Cc1ccc(Cl)cc1Cl)C(=O)[C@H](CC(=O)NCC1CCCCC1)C2 was read as AMA1-RON2 inh 3%.
For O=C(NCc1cccnc1)c1cccc(C(F)(F)F)c1 the results were Giardia FBPA inh -1%, AmpC inh detg -1%, AmpC inh no detg 0.32µM* and AMA1-RON2 inh 3%.
`CCCn1nnc(NC(=O)/C=C/c2ccco2)n1` gave Giardia FBPA inh 5%, AmpC inh detg 6%, AmpC inh no detg -7% and AMA1-RON2 inh -11%.
For Cc1cc(F)ccc1NC(=O)C1CCN(C(=O)c2cnn(-c3ccccc3)c2-n2cccc2)CC1 the results were AmpC inh detg 15%.
`Cc1ccc(C2(CCNCc3ccc(N(C)C)cc3)CCOC(C(C)C)C2)cc1` (centres undefined) gave Giardia FBPA inh -1%, AmpC inh detg -13%, AmpC inh no detg 63% and AMA1-RON2 inh 10µM*.
CCc1ccc(N(C(=O)c2ccco2)C(C(=O)NC2CCCC2)c2ccncc2)cc1 (centres undefined) was read as Giardia FBPA inh 8%, AmpC inh detg 2%, AmpC inh no detg 18% and AMA1-RON2 inh 0%.
Cc1cccc2cc3c(N)c(C(=O)Nc4ccc(N5CCOCC5)cc4)sc3nc12 was read as Giardia FBPA inh 0%, AmpC inh detg 2%, AmpC inh no detg -9% and AMA1-RON2 inh -3%.
`COc1ccc(-n2nc([N+](=O)[O-])c(=NCCC3=CCCCC3)n2O)cc1` gave Giardia FBPA inh -8%, AmpC inh detg 5%, AmpC inh no detg 2% and AMA1-RON2 inh 16µM*.
CC1CN(S(=O)(=O)c2ccc(C(=O)Nc3ccc(S(=O)(=O)Nc4nccs4)cc3)cc2)CC(C)O1 (centres undefined) was read as Giardia FBPA inh 15%, AmpC inh detg -9%, AmpC inh no detg -36% and AMA1-RON2 inh 0%.
For O=C(CSc1nc(O)cc(=O)n1-c1ccccc1)Nc1ccccn1 the results were Giardia FBPA inh -4%, AmpC inh detg 1%, AmpC inh no detg 11µM* and AMA1-RON2 inh -12%.
Screening O=C(Nc1ccc(S(=O)(=O)Nc2ncccn2)cc1)c1ccc(Cl)c([N+](=O)[O-])c1 returned Giardia FBPA inh -12%, AmpC inh detg 0%, AmpC inh no detg -24% and AMA1-RON2 inh -8%.
`C[C@H](CO)N1C[C@H](C)[C@H](CN(C)C(=O)Nc2ccc(C(F)(F)F)cc2)OCc2cnnn2CCCC1=O` gave AMA1-RON2 inh -6%.
Screening CCOC(=O)N1CCN(Cc2nc3cc(NC(=O)CC(C)C)ccc3n2CC)CC1 returned Giardia FBPA inh -1%, AmpC inh detg -6%, AmpC inh no detg 49% and AMA1-RON2 inh 7%.
COc1cccc(C(=O)Nc2c(C(N)=O)oc3ccccc23)c1 was read as Giardia FBPA inh 0%, AmpC inh detg inconclusive, AmpC inh no detg 7.1µM* and AMA1-RON2 inh 1%.
For Cc1ccc(S(=O)(=O)NCCSc2nnnn2-c2ccc(C(N)=O)cc2)cc1 the results were Giardia FBPA inh 3%, AmpC inh detg inconclusive, AmpC inh no detg 10µM* and AMA1-RON2 inh 1%.
CC(C)C(NS(=O)(=O)c1cccs1)C(=O)NCc1ccc2c(c1)OCO2 (centres undefined) was read as Giardia FBPA inh 1%, AmpC inh detg -1%, AmpC inh no detg 40µM* and AMA1-RON2 inh -1%.
For CN1[C@@H](COCc2ccccc2)C=CS1(=O)=O the results were AMA1-RON2 inh 20%.
For O=C(Cn1c(SCc2cccc(F)c2)nc2cccnc21)Nc1ccc(F)c(Cl)c1 the results were AmpC inh detg 5%.
`O=C1c2ccccc2C(Nc2ccc3c(c2)OCCO3)N1Cc1ccc2c(c1)OCO2` (centres undefined) gave Giardia FBPA inh -7%, AmpC inh detg inconclusive, AmpC inh no detg 10µM* and AMA1-RON2 inh inconclusive.
CN1CCN(c2nc3c(c(=O)n(C)c(=O)n3C)n2CC(N)=O)CC1 was read as Giardia FBPA inh -5%, AmpC inh detg 32µM*, AmpC inh no detg -15% and AMA1-RON2 inh 24%.
For CCOC(=O)C1CCN(c2nc(C)cc(C)c2C#N)CC1 the results were Giardia FBPA inh 1%, AmpC inh detg -4%, AmpC inh no detg 25% and AMA1-RON2 inh 11%.
Cn1c(=O)c2c(-c3ccccc3)n(N3CCOCC3)cc2n(C)c1=O was read as Giardia FBPA inh 0%, AmpC inh detg inconclusive, AmpC inh no detg -14% and AMA1-RON2 inh -1%.
`CCc1ccc(C2CC(c3ccc(Cl)cc3)n3nc(N)nc3N2)cc1` (centres undefined) gave Giardia FBPA inh 3%, AmpC inh detg -1%, AmpC inh no detg -6% and AMA1-RON2 inh 4%.
COc1ccc(N2CCN(c3oc(COc4ccccc4)nc3C#N)CC2)cc1 was read as Giardia FBPA inh -6%, AmpC inh detg 0%, AmpC inh no detg 27% and AMA1-RON2 inh inconclusive.
For CCc1cc(=O)oc2cc(C)c(CN3CCCC3)c(O)c12 the results were Giardia FBPA inh -17%, AmpC inh detg inconclusive, AmpC inh no detg 11µM* and AMA1-RON2 inh 12µM*.
Screening CCOC(=O)c1ccc(NC(=O)Cn2nnc(-c3ccccc3F)n2)cc1 returned Giardia FBPA inh -1%, AmpC inh detg -2%, AmpC inh no detg 35µM* and AMA1-RON2 inh 11%[11.6 µM].
Screening Cc1cc(NC(=O)CSc2nc(CC(C)(C)C)nc3c2c(=O)n(C)c(=O)n3C)no1 returned Giardia FBPA inh 3%, AmpC inh detg -13%, AmpC inh no detg 40µM* and AMA1-RON2 inh 3%.
For CCn1c(C)nc2cc(C(=O)N/N=C/c3ccc(O)c(O)c3O)ccc21 the results were Giardia FBPA inh 13µM*, AmpC inh detg 2%, AmpC inh no detg -1% and AMA1-RON2 inh 14µM*.
CS(=O)(=O)N(CC(N)=O)c1ccc(F)c(Cl)c1 was read as Giardia FBPA inh 1%, AmpC inh detg 2%, AmpC inh no detg 0.32µM* and AMA1-RON2 inh 21%.
Oc1ccc(Nc2nc(-c3ccccc3)nc3ccccc23)cc1 was read as Giardia FBPA inh 0%, AmpC inh detg -6%, AmpC inh no detg 18µM* and AMA1-RON2 inh -10%.
For Cc1cc(C)cc(NC(=O)CSc2oc(-c3cccs3)nc2S(=O)(=O)c2ccccc2)c1 the results were AmpC inh detg 9%.
`O=C(CSc1ccc(-c2ccccn2)nn1)c1ccc([N+](=O)[O-])cc1` gave Giardia FBPA inh inconclusive, AmpC inh detg 7%, AmpC inh no detg 3% and AMA1-RON2 inh 13µM*.
Oc1ccc2ccccc2c1-c1sc(Nc2ccccc2)n[n+]1-c1ccc(F)cc1 was read as Giardia FBPA inh 1%, AmpC inh detg -11%, AmpC inh no detg -47% and AMA1-RON2 inh 62%.
